The source of these data is PubChem BioAssay AID1672 (Johns Hopkins Ion Channel Center, 2009).

Molecules are shown by their SMILES. Out of some 310,000 compounds screened, about 2,600 (0.84%) were called active. The sample holds actives, similar compounds and a random draw of the others, so the mix is not that of the screen.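 The calls were made as follows: active = fluorescence ratio B-score at or below minus 3 SD of library scores, with starting-brightness B-score within 2 SD (cut at about -4.2 in these data); inactive = the rest.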

In the assay the target is Inward rectifier potassium channel 2 (Mus musculus) (UniProt P35561). As to the kind of experiment: blocks the mouse Kir2.1 inward-rectifier potassium channel (AID 1672).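 Also: channel flux triggered by added potassium and thallium sulfate stimulus; B-score of peak minus minimum fluorescence over baseline after thallium stimulus; more negative B-score means stronger Kir2.1 block with less thallium influx.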 Conditions: HEK293-Kir2.1, FluxOR thallium flux fluorescence; at 10 µM; active compounds read low.
Sequence of Inward rectifier potassium channel 2 (Mus musculus) (P35561 whole entry, looked up): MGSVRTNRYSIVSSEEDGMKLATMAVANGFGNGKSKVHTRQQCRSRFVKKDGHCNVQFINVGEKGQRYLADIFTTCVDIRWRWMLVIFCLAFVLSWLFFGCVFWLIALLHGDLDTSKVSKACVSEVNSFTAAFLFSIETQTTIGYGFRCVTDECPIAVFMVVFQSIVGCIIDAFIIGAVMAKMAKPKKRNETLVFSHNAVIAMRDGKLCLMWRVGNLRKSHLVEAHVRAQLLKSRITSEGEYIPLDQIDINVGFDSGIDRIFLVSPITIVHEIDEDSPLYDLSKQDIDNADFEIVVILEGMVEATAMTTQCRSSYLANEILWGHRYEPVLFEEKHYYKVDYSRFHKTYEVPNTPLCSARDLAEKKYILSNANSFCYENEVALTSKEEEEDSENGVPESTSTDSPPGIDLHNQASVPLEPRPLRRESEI
Consider `O=C(NCCc1ccco1)C(=O)NCCC1CCCCN1S(=O)(=O)c1ccccc1` (stereo unspecified), for which the B-score was -0.4 (inactive).

Regarding `Cn1cccc1-c1nc2ccccc2n1C`, the B-score is -0.13 (inactive). Take `O=C(CCl)N(Cc1cccc([N+](=O)[O-])c1)c1cccc(Cl)c1`: the B-score is -5.7 (active).

Turning to `COc1cccc(CC2(CO)CCCN(CC3=Cc4cc(OC)ccc4OC3)C2)c1` (stereo unspecified), the B-score was 0.68 (inactive). As for `Cc1ccccc1NC(=O)COc1cccc2c1CCNC2=O`, the figure is -0.1 (inactive); as for `CC1(C)CC(N2CCN(C(c3ccccc3)c3ccccc3)CC2)=CC(=[N+]2CCCCC2)C1`, -9.72 (active). As for `CCc1nnc(NS(=O)(=O)c2ccc(NC(=O)c3cccc(OC(F)(F)C(F)F)c3)cc2)s1`, the figure is -0.69 (inactive); as for `COc1ccc(-c2cc(C(=O)N/N=C/c3cccnc3)c3ccccc3n2)c(OC)c1`, 0.47 (inactive); as for `CC1(C)Oc2ccc3ccc(=O)oc3c2/C(=C/NCCO)C1=O`, -0.79 (inactive). Next, `C=C(C)Cn1c(C)cc(C)c(S(=O)(=O)c2ccccc2C)c1=O`: -4.55 (active); `CCN(CC(=O)Nc1ccc(NC(C)=O)cc1)C(=O)C1CC(=O)N(Cc2ccc(C)cc2)C1` (stereo unspecified): 1.85 (inactive); `O=C(Nc1cccc(-c2cccc(Cl)c2)c1)C1CCN(C2CCC2)CC1`: -4.84 (active). For `CCn1c(SCC(=O)c2ccc3ccccc3c2)nnc1-c1cccs1`, the B-score was -2.71 (inactive).

Take `COc1ccc(OCC(O)CN(C)C(=O)C(C)Oc2ccccc2)cc1` (stereo unspecified): the B-score was -0.09 (inactive). As for `CC(C)(C)n1nc(Cc2cccc3ccccc23)c(C#N)c1N`, the figure is 0.39 (inactive).

Regarding `Cc1nn(CCOc2ccccc2)c(=O)n1-c1ccccc1F`, the B-score was -0.66 (inactive). Next, `CCCCn1c(N)c(N(CC(C)C)C(=O)c2ccc(-n3c(C)ccc3C)cc2)c(=O)[nH]c1=O`: -1.14 (inactive); `CCCOc1ccc(C(=O)C(CCC(CNCC)C(=O)c2ccc(OCCC)cc2)CNCC)cc1` (stereo unspecified): -6.16 (active); `Cc1ccc(S(=O)(=O)N2CCC(C(=O)NCCC3=CCCCC3)CC2)cc1C`: 0.61 (inactive). As for `CN(Cc1nc2ccccc2s1)C(=O)c1ccc(F)cc1`, the figure is 1.03 (inactive). `CN(Cc1ccccc1)CC(O)COc1ccc(CNCc2cc3ccccc3s2)cc1` (stereo unspecified): the B-score was -11.4 (active).

For `Cc1ccc2nc(Nc3ccccc3)cc(C)c2c1`, the B-score was 1.96 (inactive). Next, `Cc1ccc(SC(C)C(=O)NCc2ccc(F)cc2)cc1` (stereo unspecified): -0.79 (inactive). As for `Fc1ccccc1Cn1cnc(NC(=S)NCCc2ccccc2)n1`, the figure is 1.75 (inactive); as for `Cc1ccc(-c2nc(CSCC(=O)NC3CCN(Cc4ccccc4)CC3)c(C)o2)cc1`, -4.77 (active); as for `COc1cccc(-c2cccc(NC(=O)C3CCN(C4CCC4)CC3)c2)c1`, -0.09 (inactive). As for `Cc1nnc(SCc2ccc(C(=O)c3ccc(Cl)cc3)o2)n1-c1ccccc1`, the figure is -6.19 (active).

`Cc1ncc(CO)c(/C=N/NC(=O)c2cccc(S(=O)(=O)N3CCCC3)c2)c1O`: the B-score was -1.2 (inactive). As for `CCc1cccc(C)c1NC(=O)COC(=O)CNC(=O)c1cccs1`, the figure is -0.01 (inactive); as for `Cc1ccc(OCc2nc3ccccc3n2C)cc1`, -0.43 (inactive); as for `O=C(CSc1nnc(-c2ccco2)n1Cc1ccccc1)NC(=O)NCc1ccco1`, -1.04 (inactive).

Consider `COc1ccc(-c2nc3ccccc3c(=O)n2CCc2ccc(O)cc2)cc1`, for which the B-score is 0.02 (inactive). For the compound `O=C1CSc2ccc(S(=O)(=O)NCc3ccccc3)cc2N1`, the B-score is -1.97 (inactive). Next, `CC(C)(C)Oc1ccccc1Nc1nc(NCCO)nc(N2CCCC2)n1`: 0.89 (inactive); `CC(C)Nc1nnc(SC(C)C(=O)N(C)C2CCCCC2)s1` (stereo unspecified): 1.34 (inactive); `CC(=O)Nc1ccc(SCC(=O)Nc2ccccc2Oc2ccccc2)cc1`: -6.89 (active). Next, `CC(C)(C)N(CC#CCC(O)(c1ccccc1)C1CCCC1)CCO` (stereo unspecified): -0.14 (inactive). With `CCN(CC)c1ccc(NC(=O)c2ccc(=O)[nH]c2)cc1S(=O)(=O)Nc1ccc(OC)cc1`, the B-score was 0.31 (inactive). As for `O=C(Nc1ccc(N2CCCCC2)cc1)c1cc(S(=O)(=O)N2CCOCC2)ccc1F`, the figure is 0.53 (inactive); as for `Cc1ccc2[nH]cc(CCNC(=O)C3CCCCC3)c2c1`, 0.62 (inactive); as for `COc1ccc(-c2nnc(SCC(=O)Nc3cccnc3Cl)n2C)cc1`, -1.29 (inactive). `Cc1ccc2nc(Nc3ccccc3O)nc(-c3ccccc3)c2c1`: the B-score is -0.47 (inactive).

Consider `C[C@H](NC(=O)OC(C)(C)C)c1nnc(SCC(N)=O)o1`, for which the B-score is -0.34 (inactive).

In the case of `COc1cccc(CN(C)CC(=O)NCc2ccccc2Cl)c1OC`, the B-score is -3.73 (inactive).

In the case of `CC(NC(=O)CNC(=O)Cc1cccc2ccccc12)c1ccc(S(N)(=O)=O)cc1` (stereo unspecified), the B-score was 1.18 (inactive).

Regarding `COc1ccc(C(=O)OCC(=O)c2ccc(Cl)s2)c(OC)c1OC`, the B-score was 1.46 (inactive). Next, `COc1ccc(CCC(C)N2CCc3ccccc3C2)cc1` (stereo unspecified): -8.02 (active); `Cc1nn(C)cc1C(=O)c1ccccc1`: 0.22 (inactive); `CCOc1ccc(NS(=O)(=O)c2cc(C)c(C)cc2C)cc1`: -1.54 (inactive). Next, `Clc1c(OCCCn2ccnc2)ccc2ccccc12`: -7.14 (active); `O=C(NCC1CC1)c1onc(CSc2ccccc2)c1C(=O)NCC1CC1`: -0.33 (inactive). Next, `CCN(CC(=O)Nc1cccc(S(=O)(=O)N2CCCCC2)c1)Cc1ccccc1`: -0.91 (inactive).

Take `OCCNCc1cccc(OCc2ccccc2Cl)c1`: the B-score was -5.85 (active).

For the compound `COc1ccc(OC)c(NC(=S)N2CCc3ccccc3C2)c1`, the B-score was 0.14 (inactive). Next, `Nc1ccccc1SC(C[N+](=O)[O-])c1ccccc1` (stereo unspecified): -7.5 (active). As for `CC1(C)Oc2ccc3ccc(=O)oc3c2/C(=N/O)C1=O`, the figure is -3.77 (inactive); as for `CCCCN1C(N)=NC[C@@H]1Cc1ccccc1`, 1.05 (inactive). Next, `COc1ccc(S(=O)(=O)N2CCCCC2)cc1NC(=O)c1cc([N+](=O)[O-])ccc1N1CCOCC1`: -0.55 (inactive); `COc1ccc(-c2nn(-c3ccccc3)cc2/C=C2/SC(=S)N(CCCC(=O)O)C2=O)c(C)c1`: 0.15 (inactive); `CC1CN(C(=O)CCC(=O)NCCCN2CCC(Cc3ccccc3)CC2)c2cc(Cl)ccc2O1` (stereo unspecified): -9.24 (active).

For `COc1ccccc1NC(=O)C(C)OC(=O)c1ccc(-n2cnnn2)cc1` (stereo unspecified), the B-score was 1.19 (inactive).

Consider `[O-][n+]1ccc(OCc2ccccc2)cc1`, for which the B-score was 0.47 (inactive). Next, `COc1cccc(CN(C)CC(=O)Nc2sc3c(c2C#N)CCC3)c1`: 1.34 (inactive); `C=CCSc1nnc2c(n1)-c1cccc3cccc-2c13`: 1.16 (inactive); `O=C(COc1ccccc1Cl)Nc1ccccc1C(=O)NC1CC1`: -1.39 (inactive). Turning to `CCN(CC)CCOCCOc1ccc(Cl)c2ccccc12`, the B-score was -2.53 (inactive).

As for `Cc1ccc(C(=O)NC2CCCC(C)C2C)cc1S(=O)(=O)N1CCCCC1` (stereo unspecified), the B-score was -1.83 (inactive). As for `OC(COc1ccc(F)cc1Cl)CN1CCc2ccccc2C1` (stereo unspecified), the figure is -5.33 (active); as for `CCOC(=O)C1Nc2ccc(C(F)(F)F)cc2C2C=CCC12` (stereo unspecified), 1.69 (inactive); as for `O=C(CN1C(=O)NC2(CCCC2)C1=O)OCCOc1ccc(F)cc1`, 0.63 (inactive). As for `COc1cc(NC(=O)c2ccccc2NS(=O)(=O)c2ccc(Cl)s2)cc(OC)c1`, the figure is -4.91 (active); as for `Cc1onc(-c2ccccc2Cl)c1C(=O)OCc1nnc(-c2ccccc2)o1`, 0.59 (inactive). Turning to `COc1ccc(OCC(O)CNCCNc2nccc(C(F)(F)F)n2)cc1` (stereo unspecified), the B-score is -1.42 (inactive).

`CC(C)(c1ccccc1)c1ccc(OCCN)cc1`: the B-score is -6.43 (active).

Consider `O=C(Nc1cnn(Cc2ccc(Cl)cc2)c1)C1CCCC1`, for which the B-score is -1.43 (inactive). With `CC(Nc1nc(N2CCN(CCO)CC2)nc2ccccc12)c1ccccc1` (stereo unspecified), the B-score was -0.6 (inactive).

Regarding `CC(Oc1ccc(F)cc1)C(=O)Nc1ccccc1C(=O)NC1CC1` (stereo unspecified), the B-score was -5.66 (active). Next, `COc1ccc2c(c1)C(C)=CC(C)(C)N2C(=O)Nc1ccccc1`: -0.17 (inactive); `O=C(O)CN1CCN(C(c2ccccc2)c2ccccc2)CC1`: 0.58 (inactive); `COc1cccc2[nH]c(C(=O)NCCc3ccccc3)cc12`: 0.06 (inactive). Next, `CC1CCC2(CC1)NC(=O)N(CC(=O)c1ccc3c(c1)OCO3)C2=O` (stereo unspecified): 0.27 (inactive).

Take `C=CCC1(C(=O)N(C)Cc2ccccc2)CCN(C(=O)OC(C)(C)C)CC1`: the B-score is 0.59 (inactive).

Take `CCOC(=O)N1CCN(C(=O)c2ccccc2SCC(=O)NCC2CCCCC2)CC1`: the B-score was -1.08 (inactive). Next, `Cc1c(NC(=O)C(C)OC(=O)c2c3c(nc4ccccc24)CCC(C)C3)c(=O)n(-c2ccccc2)n1C` (stereo unspecified): 0.01 (inactive). As for `COCCNC(=S)N(Cc1cccnc1)Cc1ccc(OC)c(OC)c1`, the figure is -0.71 (inactive); as for `Clc1cccc(Cl)c1OCCOCCNCc1ccccc1`, -7.4 (active); as for `O=C1CSC(c2ccccc2)N1c1nc(-c2ccc(Cl)cc2Cl)cs1` (stereo unspecified), 0.4 (inactive). Next, `Clc1ccc(-c2cc(-c3ccccn3)on2)c(Cl)c1`: 0.99 (inactive). As for `CN(C)S(=O)(=O)c1cccc(-c2nn(-c3ccccc3)cc2/C=C2\SC(=S)N(CC(=O)O)C2=O)c1`, the B-score is 0.81 (inactive). Regarding `COc1ccc2c(c1)C(=O)Nc1cc(Cl)ccc1N2`, the B-score was 0.62 (inactive). Next, `COc1ccc(C(CNCC(=O)Nc2ccccc2F)N(C)C)cc1` (stereo unspecified): -0.53 (inactive); `O=C(Nc1cc(Cl)ccc1N1CCOCC1)c1ccc(N2CCCC2=O)cc1`: -0.11 (inactive); `CCOc1cc(C(=O)Nc2ccc(S(=O)(=O)Nc3cnc4ccccc4n3)cc2)cc(OCC)c1OCC`: 1.91 (inactive).

For the compound `O=C(O)[C@@H]1CCCN1c1ncnc2sc3c(c12)CCC3`, the B-score was 0.12 (inactive). Take `Cc1cc(C(=O)CSc2nc(N)cc(=O)[nH]2)c(C)n1CCc1ccc(Cl)cc1`: the B-score is -0.26 (inactive). Next, `CC(CN1CCCCC1)c1ccccc1` (stereo unspecified): -0.88 (inactive); `COc1cc(S(=O)(=O)N2CCN=C2c2ccccc2)ccc1Cl`: -5.41 (active); `OC(COc1ccc(Br)cc1)CN1CCCC1` (stereo unspecified): -0.51 (inactive). Next, `Cc1cc(C)cc(NC(=O)CSc2ccccc2)c1`: 0.12 (inactive); `Cc1sc(NC(=O)C2=COCCO2)c(C#N)c1C`: -0.98 (inactive); `CN(C)CCOCCOc1ccc(Cl)c2ccccc12`: -5.07 (active).
